This note sets out measurements from PubChem BioAssay.

Inconclusive results are not listed. Active and inactive are the calls of the source.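 Rule for the calls, unless noted: active = efflux inhibition above 0.42, the validation set average plus 4 SD; inconclusive = no clear call, values can overlap the other calls; inactive = the rest.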

Experiment [1] in a line: rapamycin-like changes in RPL19A-GFP expression – cell-based, S. cerevisiae, multiplex flow cytometry, primary screen (AID 1862; in the data active = percent of DMSO control GFP below about 86%;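 note: lower values mimic rapamycin by blocking the RPL19A rise seen in DMSO cells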). The conditions noted are these: S. cerevisiae RPL19A-GFP strain, flow cytometry fluorescence, 3 h; at 10 µM; stronger effect = lower value. On the technique in general: In flow cytometry, cells or beads pass a laser one at a time.
The nature of experiment [2]: TOR pathway GLN3 branch reporter MEP2-GFP changes – S. cerevisiae, multiplex flow cytometry, primary screen (AID 1867;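 active = GFP response, as percent of the DMSO control, above the screen-wide mean plus 3 SD, about 139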;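 note: median GFP channel fluorescence of barcode-gated MEP2-GFP cells measured by flow cytometry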). The conditions noted are these: S. cerevisiae MEP2-GFP strain, 3 h, at 10 µM, stronger effect = higher value, 100% means same as DMSO wells.
Experiment [3] is described as follows: TOR pathway RTG branch CIT2 reporter changes – S. cerevisiae, GFP fusion, multiplex flow cytometry, primary screen (AID 1870;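 active = percent response above a set limit, the screen-wide mean plus 3 SD, cut at about 130% in these data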;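 note: barcoded CIT2-GFP strain pooled with four other GFP strains with rapamycin as positive control; median GFP fluorescence per well over plate mean of DMSO wells so 100% = DMSO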). The conditions noted are these: S. cerevisiae CIT2-GFP expression, 3 h, at 10 µM, stronger effect = higher value.
Experiment [4] in a line: TOR pathway LAP4-GFP level changes – S. cerevisiae, multiplex flow cytometry, primary screen (AID 1873;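 active = GFP signal, as percent of the solvent control, above the screen mean plus 3 SD, about 149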). The settings on record: S. cerevisiae LAP4-GFP expression, 3 h, at 10 µM, stronger effect = higher value.
The nature of experiment [5]: yeast AGP1-GFP level changes, GLN3 branch – cell-based, multiplex flow cytometry, S. cerevisiae, primary screen (AID 1887;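 active = GFP signal above the screen-wide mean plus 3 SD, that is over about 124.5% of the solvent control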;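 note: AGP1-GFP fusion strain of S. cerevisiae within a five-strain barcoded multiplex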). The settings on record: 3 h, at 10 µM, stronger effect = higher value.
Experiment [6] is described as follows: reduced mouse 2C T cell binding to pMHC/ICAM-1 vesicles – MLPCN validation set, flow cytometry, LFA-1/ICAM-1 modulator project, pilot screen (AID 2523;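 active = response below a set limit, under 55% cells CD8-positive and vesicle-bound, and CD8 cells' 90th-percentile brightness under 279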;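 for vesicle binding response: mean PE anti-B7-1 fluorescence of CD8+ cells relative to row control; 100% = QL9-loaded vesicles with DMSO vehicle in the same plate row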). The settings on record: 2C mouse CD8+ T cells, at 7 µM, stronger effect = lower value; double positive events: measured here: CD8+/vesicle+ event percentage.
In experiment [7] the target is Integrin beta-1 (Homo sapiens) + Integrin alpha-4 (Homo sapiens) (UniProt P13612+P05556). As to the kind of experiment: alpha4beta1 integrin LIBS antibody binding reduction – U937 cells, HUTS-21 mAb, flow cytometry, validation set, VLA-4 allosteric modulator project, pilot screen (AID 2674;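 active = inhibition above 50%, about 3 SD of the validation set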;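 note: antibody binding induced by the VLA-4 ligand LDV present at three times its Kd; 0% = LDV ligand with antibody and no compound and 100% = antibody without LDV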). The settings on record: HUTS-21 LIBS mAb binding, at 6.7 µM, stronger effect = higher value, binding induced by LDV ligand.
Sequence of Integrin beta-1 (Homo sapiens) + Integrin alpha-4 (Homo sapiens) (P05556 whole entry, looked up): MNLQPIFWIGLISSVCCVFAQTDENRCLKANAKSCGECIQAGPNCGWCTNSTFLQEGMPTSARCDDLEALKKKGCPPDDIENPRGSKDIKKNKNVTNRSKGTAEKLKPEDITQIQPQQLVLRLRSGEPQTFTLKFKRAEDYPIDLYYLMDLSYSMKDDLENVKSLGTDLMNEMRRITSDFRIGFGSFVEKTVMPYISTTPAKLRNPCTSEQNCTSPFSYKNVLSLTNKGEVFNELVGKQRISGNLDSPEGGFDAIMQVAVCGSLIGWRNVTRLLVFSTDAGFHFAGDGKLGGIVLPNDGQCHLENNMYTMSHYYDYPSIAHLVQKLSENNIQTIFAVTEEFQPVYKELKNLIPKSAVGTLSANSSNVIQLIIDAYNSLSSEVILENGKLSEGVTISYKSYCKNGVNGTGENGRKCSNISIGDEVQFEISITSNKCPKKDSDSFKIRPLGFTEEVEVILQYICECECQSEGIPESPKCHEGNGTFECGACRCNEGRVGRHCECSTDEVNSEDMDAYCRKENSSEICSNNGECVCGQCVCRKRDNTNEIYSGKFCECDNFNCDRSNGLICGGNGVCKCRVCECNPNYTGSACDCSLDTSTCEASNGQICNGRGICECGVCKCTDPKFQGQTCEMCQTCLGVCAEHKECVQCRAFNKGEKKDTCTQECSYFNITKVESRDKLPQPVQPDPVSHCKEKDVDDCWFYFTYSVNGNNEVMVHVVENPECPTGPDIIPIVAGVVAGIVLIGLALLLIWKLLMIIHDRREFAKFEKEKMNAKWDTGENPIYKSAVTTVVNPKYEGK
Sequence of Integrin beta-1 (Homo sapiens) + Integrin alpha-4 (Homo sapiens) (P13612 whole entry, looked up): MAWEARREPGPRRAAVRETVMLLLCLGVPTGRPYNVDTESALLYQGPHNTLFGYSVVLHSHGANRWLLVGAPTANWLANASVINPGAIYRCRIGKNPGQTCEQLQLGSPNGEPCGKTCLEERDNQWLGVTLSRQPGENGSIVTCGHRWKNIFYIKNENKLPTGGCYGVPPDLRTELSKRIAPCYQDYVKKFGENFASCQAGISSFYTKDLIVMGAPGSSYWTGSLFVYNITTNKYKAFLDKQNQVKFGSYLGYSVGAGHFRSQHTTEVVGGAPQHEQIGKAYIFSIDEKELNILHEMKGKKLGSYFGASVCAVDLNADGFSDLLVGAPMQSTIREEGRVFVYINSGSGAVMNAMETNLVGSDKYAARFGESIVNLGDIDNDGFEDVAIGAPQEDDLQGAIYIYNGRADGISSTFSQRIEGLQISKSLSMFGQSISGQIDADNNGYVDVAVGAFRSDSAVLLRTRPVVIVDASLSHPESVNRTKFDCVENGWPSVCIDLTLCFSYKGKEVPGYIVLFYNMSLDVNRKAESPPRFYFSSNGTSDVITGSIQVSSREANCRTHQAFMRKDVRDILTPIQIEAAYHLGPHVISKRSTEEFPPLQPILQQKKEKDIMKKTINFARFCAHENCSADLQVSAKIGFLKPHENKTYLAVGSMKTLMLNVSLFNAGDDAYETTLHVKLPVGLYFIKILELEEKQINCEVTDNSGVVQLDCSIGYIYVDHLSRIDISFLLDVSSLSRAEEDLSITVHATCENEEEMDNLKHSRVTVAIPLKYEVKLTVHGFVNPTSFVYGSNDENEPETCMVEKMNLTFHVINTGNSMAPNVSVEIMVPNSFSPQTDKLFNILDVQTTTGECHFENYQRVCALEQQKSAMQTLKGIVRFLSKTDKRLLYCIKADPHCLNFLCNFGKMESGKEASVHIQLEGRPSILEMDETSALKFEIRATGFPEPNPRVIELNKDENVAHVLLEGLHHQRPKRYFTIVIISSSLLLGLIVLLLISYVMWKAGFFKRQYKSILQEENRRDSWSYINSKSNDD

The nature of experiment [8]: calorie-restriction mimetic ROS inhibitors, yeast – validation compound set, pilot screen (AID 2706;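 active = superoxide response below 65% of plate, a cut near 3 SD across the whole screen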;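 note: yeast exposed to compound for one week at 30 degrees C before staining; 100% = mean of all compound wells on the same plate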). The conditions noted are these: S. cerevisiae aging, superoxide DHE fluorescence; at 10 µM, stronger effect = lower value.
Experiment [9] deals with Beta-adrenergic receptor kinase 1 (Homo sapiens) (UniProt P25098). The experiment can be described thus: GRK2 binders displacing RNA aptamer, biochemical, validation, human GRK2, bead flow cytometry (AID 488806;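 active = aptamer binding inhibition above 30%, about 3 SD of noise from non-fluorescent compounds; inactive = inhibition at or below 30%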). The settings on record: bead-bound GRK2, FAM-aptamer displacement, at 10 µM, stronger effect = higher value.
Sequence of Beta-adrenergic receptor kinase 1 (Homo sapiens) (P25098 whole entry, looked up): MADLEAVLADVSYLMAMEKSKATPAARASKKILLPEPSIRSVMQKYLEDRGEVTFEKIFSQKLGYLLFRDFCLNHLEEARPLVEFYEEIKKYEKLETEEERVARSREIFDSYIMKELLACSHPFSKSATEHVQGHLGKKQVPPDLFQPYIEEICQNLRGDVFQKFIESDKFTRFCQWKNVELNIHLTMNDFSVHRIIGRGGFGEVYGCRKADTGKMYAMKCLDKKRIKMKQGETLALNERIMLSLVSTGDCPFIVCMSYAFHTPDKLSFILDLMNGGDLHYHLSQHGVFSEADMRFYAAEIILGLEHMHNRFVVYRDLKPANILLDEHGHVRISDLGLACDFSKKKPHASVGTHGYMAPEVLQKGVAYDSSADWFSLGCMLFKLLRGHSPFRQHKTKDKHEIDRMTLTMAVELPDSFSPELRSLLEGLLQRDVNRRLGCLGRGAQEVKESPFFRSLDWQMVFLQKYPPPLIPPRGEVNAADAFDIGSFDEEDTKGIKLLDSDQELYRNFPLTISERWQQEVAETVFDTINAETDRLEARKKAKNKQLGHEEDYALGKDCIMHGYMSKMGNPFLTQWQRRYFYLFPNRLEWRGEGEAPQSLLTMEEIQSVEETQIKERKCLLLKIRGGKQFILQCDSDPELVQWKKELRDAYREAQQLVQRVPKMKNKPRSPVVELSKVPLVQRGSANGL
Experiment [10] deals with AP-2 complex subunit beta (Homo sapiens) (UniProt P63010). As to the kind of experiment: beta-arrestin/AP2 interaction blockers – biochemical, validation set, GST-AP2 beads, flow cytometry, pilot screen (AID 504541;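 active = inhibition above 54%, about 3 SD of non-fluorescent compounds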;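 note: AP2 carries R879A mutation and is captured from E. coli lysate; bead-bound FITC arrestin peptide fluorescence measuring arrestin peptide binding to AP2; 0% = DMSO wells and 100% = excess unlabeled arrestin peptide control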). The settings on record: FITC arrestin peptide, at 10 µM, stronger effect = higher value, AP2 beta2 appendage fragment, R879A mutant.
Sequence of AP-2 complex subunit beta (Homo sapiens) (P63010 whole entry, looked up, the tested form may be a part, one chain of several): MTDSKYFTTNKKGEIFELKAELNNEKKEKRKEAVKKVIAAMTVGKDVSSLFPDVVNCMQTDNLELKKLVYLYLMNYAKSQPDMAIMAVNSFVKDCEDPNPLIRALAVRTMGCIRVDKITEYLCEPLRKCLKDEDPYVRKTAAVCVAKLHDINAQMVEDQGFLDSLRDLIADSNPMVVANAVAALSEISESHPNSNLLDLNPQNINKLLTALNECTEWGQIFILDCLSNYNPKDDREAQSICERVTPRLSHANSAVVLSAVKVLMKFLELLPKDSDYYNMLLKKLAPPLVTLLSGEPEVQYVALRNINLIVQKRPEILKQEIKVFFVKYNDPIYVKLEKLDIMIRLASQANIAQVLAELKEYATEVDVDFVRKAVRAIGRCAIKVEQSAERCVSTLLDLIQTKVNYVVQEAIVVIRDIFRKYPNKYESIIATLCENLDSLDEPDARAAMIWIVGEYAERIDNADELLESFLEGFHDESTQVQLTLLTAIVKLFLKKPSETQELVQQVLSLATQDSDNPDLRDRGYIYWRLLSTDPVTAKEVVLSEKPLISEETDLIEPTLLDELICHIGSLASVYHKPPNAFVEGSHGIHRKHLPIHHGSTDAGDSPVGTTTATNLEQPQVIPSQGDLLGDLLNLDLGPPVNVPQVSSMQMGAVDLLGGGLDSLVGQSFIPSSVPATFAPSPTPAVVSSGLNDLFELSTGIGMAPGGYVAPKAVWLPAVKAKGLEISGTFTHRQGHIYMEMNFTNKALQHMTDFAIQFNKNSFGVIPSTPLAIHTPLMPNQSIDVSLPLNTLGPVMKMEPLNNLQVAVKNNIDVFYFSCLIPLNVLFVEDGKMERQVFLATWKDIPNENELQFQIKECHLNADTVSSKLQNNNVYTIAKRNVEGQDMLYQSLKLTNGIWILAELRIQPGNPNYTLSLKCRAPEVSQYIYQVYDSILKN
Experiment [11] can be described thus: cytosolic pH regulators acting via V-ATPase – S. cerevisiae, pHLuorin, HTS validation (AID 504600; in the data active = response above about 15%;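 note: plate controls were DMSO for no effect and reference compound for full effect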). The settings on record: V-ATPase proton transport, at 10 µM, stronger effect = higher value.
Experiment [12] has as its system anti-desmoglein-3 scFv antibody binding to human DSG3. As to the kind of experiment: blockers of pathogenic pemphigus antibody–desmoglein-3 binding – biochemical, validation compound set, bead-based, flow cytometry, pilot screen (AID 588368;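 active = binding below the plate cutoff, the plate median minus 3 SD, with a reading above zero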;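 note: signal is the median channel fluorescence of bead-bound GFP antibody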). The settings on record: Protein G beads, DSG3-Fc, scFv-GFP binding, at 10 µM, stronger effect = lower value.
Experiment [13] can be described thus: Nile Red efflux blockade in pump-expressing yeast – validation compound set, multiplex, phenotypic, pilot screen (AID 588506).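 Note: Nile Red retained in cells so higher fluorescence means more efflux inhibition; 0 = negative control wells and 1 = enniatin B 25 µM full block.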 The conditions noted are these: S. cerevisiae pump-expressing triplex, Nile Red efflux flow cytometry; at 10 µM; stronger effect = higher value; the pumps come from Candida albicans.
Experiment [14] addresses ATP-binding cassette sub-family B member 6 (Homo sapiens) (UniProt Q9NP58). The experiment can be described thus: blockers of ABCB6-driven porphyrin uptake – K562-ABCB6 cells, flow cytometry, validation set, pilot screen (AID 588550;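 active = inhibition above the screen-wide mean plus 3 SD, about 51%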;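 note: 0% = DMSO wells and 100% = benzethonium chloride 70 µM positive control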). The settings on record: K562-ABCB6 porphyrin accumulation, 1 h, at 10 µM, stronger effect = higher value.
Experiment [15] can be described thus: AML differentiation inducers, ER-HoxA9 marrow cells – cell-based, GFP/MAC1 double positive, flow cytometry, validation set, primary screen (AID 588685;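 active = differentiation response of at least 50%, scaled between solvent and reference control, from cells with both markers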;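 note: compound exposure lasts four days before antibody staining and flow analysis; 0% = DMSO wells and 100% = 5 µM fulvestrant positive control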). The settings on record: stronger effect = higher value, normalized: vehicle 0, fulvestrant 100.

Sequence of ATP-binding cassette sub-family B member 6 (Homo sapiens) (Q9NP58 whole entry, looked up): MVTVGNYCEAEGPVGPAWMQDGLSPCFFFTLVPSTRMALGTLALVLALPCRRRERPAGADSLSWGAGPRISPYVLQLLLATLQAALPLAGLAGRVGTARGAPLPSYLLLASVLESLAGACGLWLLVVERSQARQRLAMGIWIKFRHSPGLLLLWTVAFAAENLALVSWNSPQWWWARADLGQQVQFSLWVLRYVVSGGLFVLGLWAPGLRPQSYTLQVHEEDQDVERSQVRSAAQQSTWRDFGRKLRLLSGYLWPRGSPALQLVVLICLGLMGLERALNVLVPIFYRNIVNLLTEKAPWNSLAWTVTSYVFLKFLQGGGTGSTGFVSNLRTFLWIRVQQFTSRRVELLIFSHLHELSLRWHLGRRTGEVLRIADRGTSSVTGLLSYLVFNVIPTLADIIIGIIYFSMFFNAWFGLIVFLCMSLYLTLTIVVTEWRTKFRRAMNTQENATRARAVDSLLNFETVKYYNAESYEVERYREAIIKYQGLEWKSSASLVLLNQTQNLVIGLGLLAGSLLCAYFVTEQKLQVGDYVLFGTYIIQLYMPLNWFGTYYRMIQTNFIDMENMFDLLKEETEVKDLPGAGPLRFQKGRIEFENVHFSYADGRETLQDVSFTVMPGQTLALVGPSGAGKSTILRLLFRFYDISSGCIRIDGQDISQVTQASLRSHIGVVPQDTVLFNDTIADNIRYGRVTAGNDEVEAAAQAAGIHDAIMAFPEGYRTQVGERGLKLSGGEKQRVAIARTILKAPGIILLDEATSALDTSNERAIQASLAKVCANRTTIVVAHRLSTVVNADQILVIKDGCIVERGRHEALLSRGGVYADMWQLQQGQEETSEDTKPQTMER

On to `CC1=CC2(O)OCCN(CCO)C2=CC1=O` (stereo not given), for which the percent of DMSO control GFP in [1] is 103% (inactive). Moreover, the GFP response vs DMSO in experiment [2] is 102% (inactive); in experiment [4], 93.3% (inactive). In addition, the percent response of DMSO control in [3] is 101% (inactive). Also, the GFP response, % of DMSO in experiment [5] was 97.9% (inactive). Besides, the double positive events in experiment [6] was determined as 56.9%. Besides, the vesicle binding response in [6] was 162% (inactive). Besides, the values for the inhibition in [7], in experiment [10] and in experiment [14] were -12.4% (inactive), -3.8% (inactive) and 7% (inactive), respectively. For the same compound, in experiment [8], the superoxide response (% of plate) is 103% (inactive). Besides, the aptamer binding inhibition in experiment [9] is 2% (inactive). Besides, the response in experiment [11] was -1.28% (inactive). Also, in [12], the binding (% of control) was 102% (inactive). Also, in experiment [13], the efflux inhibition (fraction of control) is 0.29 (inactive). Also, the differentiation response in experiment [15] is 3.03% (inactive).

Turning to `COC1=CC(=O)CC(C)C12Oc1c(Cl)c(OC)cc(OC)c1C2=O` (stereo not given), the percent of DMSO control GFP in experiment [1] was 105% (inactive). Further, the GFP response vs DMSO in experiment [2] was 99.9% (inactive); in experiment [4], 103% (inactive). The percent response of DMSO control in experiment [3] was 107% (inactive). Moreover, the GFP response, % of DMSO in [5] is 98.7% (inactive). In experiment [6], this compound displayed a double positive events of 42.3%. In addition, the vesicle binding response in experiment [6] was 131% (inactive). The inhibition (usually the change of the read-out against control, counted positive when it falls) is 8.15% (inactive) in [7], 14.5% (inactive) in experiment [10] and 8% (inactive) in experiment [14]. Moreover, the superoxide response (% of plate) in experiment [8] is 97.4% (inactive). Further, the aptamer binding inhibition in [9] was -1% (inactive). The response in [11] was 0.18% (inactive). The binding (% of control) in [12] was 95.9% (inactive). The efflux inhibition (fraction of control) in experiment [13] is -0.09 (inactive). Also, in [15], the differentiation response was -14.7% (inactive).

On to `CC(C)Cn1c(=S)[nH]c2cc(C(=O)O)ccc2c1=O`, for which the percent of DMSO control GFP in experiment [1] was 105% (inactive). For the same compound, the values for the GFP response vs DMSO in experiment [2] and in [4] were 97.9% (inactive) and 84.3% (inactive), respectively. Moreover, the percent response of DMSO control in experiment [3] was 108% (inactive). Moreover, the GFP response, % of DMSO in [5] was 98.5% (inactive). In addition, in experiment [6], the double positive events worked out at 61%. Also, the vesicle binding response in experiment [6] was 197% (inactive). In addition, the values for the inhibition in experiment [7], in experiment [10] and in experiment [14] were -1.17% (inactive), -1.44% (inactive) and 2% (inactive), respectively. Moreover, the superoxide response (% of plate) in experiment [8] was 106% (inactive). In addition, the aptamer binding inhibition in [9] is 4% (inactive). Besides, the response in [11] is -0.3% (inactive). The binding (% of control) in experiment [12] was 96.7% (inactive). Also, the efflux inhibition (fraction of control) in [13] was -0.01 (inactive). Besides, the differentiation response in experiment [15] is -26% (inactive).

`O=C(CC(C(=O)O)c1c[nH]c2ccccc12)c1ccccc1` (stereo not given): the percent of DMSO control GFP in experiment [1] was 101% (inactive). Besides, the GFP response vs DMSO in experiment [2] was 109% (inactive); in experiment [4] it was 103% (inactive). Also, the percent response of DMSO control in [3] was 98.8% (inactive). Moreover, the GFP response, % of DMSO in experiment [5] is 96.3% (inactive). This compound had a double positive events in experiment [6] of 58.5%. For the same compound, the vesicle binding response in experiment [6] was 147% (inactive). Besides, the values for the inhibition in experiment [7], in experiment [10] and in experiment [14] were 10% (inactive), 11.2% (inactive) and 3% (inactive), respectively. In addition, in [8], the superoxide response (% of plate) was 92.2% (inactive). Further, in [9], the aptamer binding inhibition was 4% (inactive). In experiment [11], the response is -1.72% (inactive). Also, in experiment [12], the binding (% of control) is 102% (inactive). In [13], the efflux inhibition (fraction of control) is 0.03 (inactive). For the same compound, the differentiation response in [15] is -5.05% (inactive).

`C=CCc1ccccc1OCC(O)CNC(C)C` (stereo not given): the percent of DMSO control GFP in experiment [1] is 103% (inactive). Moreover, the GFP response vs DMSO is 107% (inactive) in [2] and 108% (inactive) in experiment [4]. For the same compound, the percent response of DMSO control in [3] was 104% (inactive). Further, the GFP response, % of DMSO in experiment [5] was 118% (inactive). The compound also had a double positive events in experiment [6] of 61.2%. Further, the vesicle binding response in experiment [6] is 209% (inactive). Besides, the inhibition in experiment [7] was -11.3% (inactive); in [10], -4.94% (inactive); in [14], -2% (inactive). Further, in experiment [8], the superoxide response (% of plate) was 96.7% (inactive). For the same compound, the aptamer binding inhibition in experiment [9] was -32% (inactive). For the same compound, the response in experiment [11] was 0.57% (inactive). For the same compound, in [12], the binding (% of control) was 107% (inactive). The efflux inhibition (fraction of control) in [13] is 0.12 (inactive). For the same compound, in [15], the differentiation response is -11.9% (inactive).
